Experimental findings from PubChem BioAssay AID623997 (National Center for Advancing Translational Sciences (NCATS), 2012) are described below.

Molecules are shown by their SMILES. Records with an inconclusive call do not appear. Values without a mark were called inactive. Calls of active or inactive are those of the source. How the calls were made is not given here.

This experiment can be described thus: qHTS Assay for Inhibitors of Influenza NS1 Protein Function: Mammalian Cell Viability. The note with it: NS1 counter-screen; at 100 µM (top of the series). The text has this:
Influenza is a world-wide public health problem and emerging forms of the virus have the potential to cause a pandemic of equal or greater magnitude to the outbreaks recorded in 1918, 1957 or 1968. Vaccine development is proceeding and there also exist two classes of anti-influenza compounds. However these therapeutic modalities are neither fully effective nor widely enough available to fulfill global needs. In addition their potential usefulness against newly emergent strains is not known. Efforts are needed to develop novel agents against influenza virus, including broad-spectrum agents. Identification of small molecules that inhibit NS1 function either directly or by interfering with specific cellular pathways may be a key to increasing our defense against the virus.
We have miniaturized and optimized a cell based assay in which NS1 from influenza A is expressed in the budding yeast S. cerevisiae. NS1 is a multi-functional protein that counters the host innate immune response and facilitates viral versus cellular gene expression. Expression of NS1 causes a pronounced slow growth phenotype in yeast due to its intrinsic molecular activities. Small molecules that suppress the slow growth phenotype can be identified by a straightforward growth recovery assay using optical density (OD) as the measurement. The same yeast strain not expressing NS1 was used as positive control in the yeast growth recovery assay.
Hits resulting from this primary screen and other follow-up screens, were tested in four concentrations for this mammalian cell viability assay, using MDCK cells.
NIH Chemical Genomics Center [NCGC]
NIH Molecular Libraries Probe Centers Network [MLPCN]
Assay Submitter (PI): Daniel Engel, University of Virgina
Opaque-walled 96-well plates were seeded with […] MDCK cells per well in 100 uL medium and incubated overnight at 37 deg C. The compound was added to triplicate wells for each concentration tested and incubated for 48 h at 37 deg C. The plate was equilibrated for 30 min at room temperature and 100 uL CellTiter Glo reagent (Promega) added according to the manufacturer's protocol. The plate was shaken for 2 min and then incubated for 10 min at room temperature. Luminescence was recorded in an LMAX 384 reader (Molecular Devices) with integration time of 1 s.
For orientation: In qHTS, concentration-response curves come from the screen itself.
With `COc1ccc(-c2c(C#N)c(N)nc3c2c(C)nn3-c2ccc(C)cc2)cc1OC`, the viability (commonly a read-out of living cells in per cent, often relative to untreated cells) was 103%.

As for `COc1ccc(-c2c3c(C)nn(-c4ccccc4)c3nc3[nH]c(=O)[nH]c(=O)c23)cc1OC`, the viability was 83.5%.

As for `COc1cc(-c2c(C#N)c(N)nc3c2c(C)nn3-c2ccc(C)c(C)c2)ccc1O`, the viability was 99.3%.

On to `COc1ccc(-c2c3c(C)nn(-c4ccccc4)c3nc3[nH]c(=O)[nH]c(=O)c23)cc1O`, for which the viability is 102%.

For `COc1cc(-c2ccnc3c2c(C)nn3-c2ccc(C(F)(F)F)cc2)ccc1O`, the viability is 118%.

Consider `COc1cc(-c2ccnc3c2c(C)nn3-c2cccc(C(F)(F)F)c2)ccc1O`, for which the viability was 114%.

As for `COc1ccc(-n2nc(C)c3c(-c4ccc(O)c(OC)c4)ccnc32)cc1`, the viability is 108%.

Turning to `COc1cc(-c2c(C#N)c(N)nc3c2c(C)nn3-c2ccc(Cl)cc2)cc(OC)c1OC`, the viability is 92.1%.

Consider `COc1ccc(-c2ccnc3c2c(C)nn3-c2ccc(F)cc2)cc1`, for which the viability was 114%.

For the molecule `COc1cc(-c2c(C#N)c(N)nc3c2c(C)nn3-c2ccccc2)ccc1O`, the viability was 101%.

As to `COc1cccc(-c2ccnc3c2c(C)nn3-c2ccc(F)cc2)c1`, the viability is 4.7% (active).

As for `COc1cc(-c2c(C#N)c(N)nc3c2c(C)nn3-c2ccc(C)c(C)c2)cc(OC)c1OC`, the viability was 90.8%.

In the case of `COc1cc(-c2c(C#N)c(N)nc3c2c(C)nn3-c2ccc(C)cc2)ccc1O`, the viability was 94%.

Regarding `COc1cc(-c2c(C#N)c(N)nc3c2c(C)nn3-c2ccc(F)cc2)cc(OC)c1OC`, the viability is 90.7%.

For the molecule `CCOC(=O)c1cnc2c(c(C)nn2-c2ccc(F)cc2)c1-c1ccc(O)c(OC)c1`, the viability was 54.9%.

Regarding `COc1cc(-c2c(C#N)c(=O)[nH]c3c2c(C)nn3-c2ccccc2)ccc1O`, the viability is 85.2%.

Take `Cc1nn(-c2ccc(F)cc2)c2nc(N)c(C#N)c(-c3ccc(O)c(O)c3)c12`: the viability was 86%.

As to `COc1cc(-c2c(C#N)c(=O)[nH]c3c2c(C)nn3-c2ccccc2)cc(OC)c1OC`, the viability was 97.8%.

With `COc1cc(-c2c(C#N)c(N)nc3c2c(C)nn3-c2ccc(F)cc2)ccc1O`, the viability is 88%.

As to `Cc1nn(-c2ccc(Cl)cc2)c2nc(N)c(C#N)c(-c3ccc(O)c(O)c3)c12`, the viability was 68.5%.

Take `Cc1ccc(-n2nc(C)c3c(-c4ccc(O)c(O)c4)c(C#N)c(N)nc32)cc1`: the viability was 94.7%.

As for `COc1ccc(-c2c(C#N)c(N)nc3c2c(C)nn3-c2ccccc2)cc1OC`, the viability is 101%.

As for `COc1cc(-c2ccnc3c2c(C)nn3-c2ccc(F)cc2)ccc1O`, the viability is 65%.

With `Cc1nn(-c2ccccc2)c2nc(N)c(C#N)c(-c3ccc(O)c(O)c3)c12`, the viability is 105%.

Consider `COc1ccc(-c2ccnc3c2c(C)nn3-c2ccc(F)cc2)cc1OC`, for which the viability is 93.4%.

`Cc1nn(-c2ccccc2)c2nc3[nH]c(=O)[nH]c(=O)c3c(-c3ccc4c(c3)OCO4)c12`: the viability was 72.3%.

In the case of `COc1cc(-c2c3c(C)nn(-c4ccccc4)c3nc3[nH]c(=O)[nH]c(=O)c23)cc(OC)c1O`, the viability was 98.6%.

Take `COc1ccc(-c2c(C#N)c(N)nc3c2c(C)nn3-c2ccc(Cl)cc2)cc1OC`: the viability is 103%.

As to `COc1cccc(-n2nc(C)c3c(-c4ccc(O)c(OC)c4)ccnc32)c1`, the viability is 124%.

As to `COc1cc(-c2c3c(C)nn(-c4ccccc4)c3nc3[nH]c(=O)[nH]c(=O)c23)ccc1O`, the viability is 101%.

In the case of `COc1cc(-c2c(C#N)c(N)nc3c2c(C)nn3-c2ccc(C)cc2)cc(OC)c1OC`, the viability was 99.9%.

As for `COc1cc(-c2ccnc3c2c(C)nn3-c2cccc(F)c2)ccc1O`, the viability was 122%.

In the case of `COc1ccc(-c2c(C#N)c(N)nc3c2c(C)nn3-c2ccc(F)cc2)cc1OC`, the viability was 101%.
